# Results as given in PubChem BioAssay AID1049 (The Scripps Research Institute Molecular Screening Center, 2008).
# In all, about 200,000 compounds went through this assay and about 780 (0.39%) were called active. What follows is part of a selection rich in actives, with near analogues and random picks from the rest. Unmarked numbers belong to inactive results. Rule as the data show it: active = TR-FRET ratio above about 2000; inactive = the rest.
# Assay: detection-format interference in TR-FRET ratio – biochemical, artefact control for PPARgamma SRC-2 agonist project, primary screen (AID 1049)
# Conditions: TR-FRET artefact counter-screen; at 8 µM; hits give high values
row,Structure (SMILES),TR-FRET ratio
1,C/C(N)=C(/C#N)C(=O)COC(=O)c1cc(-c2ccccc2)nc2ccc(Br)cc12,1540
2,Cc1nc(-c2ccccc2)sc1C(=O)/C=C/c1ccccc1,1450
3,COc1ccc(NC(=O)COC(=O)c2ccc(NS(=O)(=O)/C=C/c3ccccc3)cc2)cc1,1720
4,CC(=O)Nc1ccc(S(=O)(=O)Oc2ccc(/C=N/N=C3/NC(=O)C(CC(=O)O)S3)cc2)cc1 (stereo unspecified),1610
5,COc1cc(NC(=O)COC(=O)CSc2ccc3ccccc3c2)c(C)cc1[N+](=O)[O-],1450
6,Cc1cc(NC(C)C)n2c(nc3ccccc32)c1C#N,1630
7,CCOC(=O)N1CCC(NC(=O)COc2cc(=O)n(C)c3ccccc23)CC1,1480
8,Cn1c(-c2sc3cc(C(F)(F)F)cnc3c2-c2ccccc2)n[nH]c1=S,2810 (active)
9,CN(C)/C=C(/C(=O)c1ccccc1)S(=O)(=O)c1ccc(Cl)cc1,1390
10,Cc1nn(CC#N)c(=O)n1N(C)c1ncc(C(F)(F)F)cc1Cl,1490
11,CN(C)S(=O)(=O)c1cccc(NC(=O)COC(=O)/C=C/c2cccs2)c1,1590
12,Cc1ccc(-c2csc(SCC(=O)Nc3cc(C)on3)n2)cc1,1440
13,CCOC(=O)c1sc(NC(=O)COc2ncnc3ccccc23)c(C(=O)OCC)c1C,1580
14,COc1ccc(NC(=O)CSc2nc(C)cs2)cc1,1520
15,COc1ccccc1C1/C(=C(/O)c2ccc(OC(C)C)cc2)C(=O)C(=O)N1c1cc(C)on1 (stereo unspecified),1930
16,CCOC(=O)N/N=C/c1cccnc1,1680
17,Cc1cc(=O)[nH]c(SCC(=O)N2c3ccccc3CC2C)n1 (stereo unspecified),1610
18,Cc1cc(=O)n2[nH]c(-c3sccc3-n3c(C)ccc3C)cc2n1,1620
19,CN(C)c1ccc(N/C=C/C(=O)C(F)(F)F)cc1,2200 (active)
20,Cc1cc(N2C(=O)C(=O)/C(=C(/O)c3ccc(Cl)cc3)C2c2cccc(Br)c2)no1 (stereo unspecified),1980 (active)
21,CCN(CC)S(=O)(=O)c1cccc(-c2n[nH]c(=S)n2/N=C/c2ccc(C(=O)OC)cc2)c1,1510

row,Structure (SMILES),TR-FRET ratio
1,Cc1ccc2nc(-c3cccc(Br)c3)cc(C(=O)Nn3cnnc3)c2c1,1400
2,O=C(CSc1c2c(nc3ccc(Cl)cc13)CCCC2)NCc1ccco1,2000 (active)
3,Cc1ccc(-c2cc(C(=O)NCc3cn(C)nc3C)c3cc(Br)ccc3n2)cc1,2980 (active)
4,COc1ccc(C2CC(c3ccccc3)=NN2C(=O)COC(=O)COc2ccccc2)cc1 (stereo unspecified),1620
5,O=C(Nc1ccc2oc(-c3ccccc3F)nc2c1)c1ccco1,1310
6,CCOc1ccc(N2CC(C(=O)NCCN3C(=O)S/C(=C\c4cccnc4)C3=O)CC2=O)cc1 (stereo unspecified),1470
7,Cc1ccc(C)c(-n2cc(CN3CCN(C(=O)c4ncn[nH]4)CC3)c(-c3ccccc3)n2)c1,1390
8,Cc1cc(C)c(NC(=O)c2oc3ccccc3c2COc2ccccc2)c(C)c1,1540
9,Cc1cc(Cl)ccc1OCCCC(=O)NCc1ccccn1,1540
10,CCCn1c(N)c(C(=O)CSc2nc3ccccc3c(=O)n2-c2ccc(OC)cc2)c(=O)[nH]c1=O,1480
11,CCOc1ccc(CCNC(=O)CSc2cc(=O)n(C)c3ccc(Cl)cc23)cc1OCC,1900
12,N#Cc1ccc(-c2ccc(F)cc2)nc1Sc1ccccc1,1500
13,COc1ccccc1C1/C(=C(/O)c2ccc(C)cc2)C(=O)C(=O)N1Cc1ccco1 (stereo unspecified),1510
14,CCCCN(C(=O)c1ccc(OC(F)(F)F)cc1)c1c(N)n(CCC)c(=O)[nH]c1=O,1420
15,COc1ccc(C(=O)NC2CCN(C(=S)NCCc3ccccc3)CC2)cc1,1560
16,COc1ccc(OCC(=O)Nc2nnc(-c3ccco3)s2)cc1,2240 (active)
17,COC(=O)c1ccc(-c2noc(CN(Cc3ccccn3)CC3CCCO3)n2)cc1 (stereo unspecified),1700
18,COCCNC(=S)N/N=C/c1c(C)[nH]c2ccccc12,1410
19,CC(NC(=O)COC(=O)c1cc(=O)[nH]c2ccccc12)c1ccccc1 (stereo unspecified),1810
20,CC1(C)CC(=O)C/C(=N\NC(=O)c2cccs2)C1,1760
21,COc1ccc(-n2c(O)c(C=NCC(c3ccco3)N3CCCC3)c3ccccc3c2=O)cc1OC (stereo unspecified),1590

row,Structure (SMILES),TR-FRET ratio
1,Cc1ccc(C(=O)O)cc1N1C(=O)CCCC1=O,1430
2,Cc1cccc2cc(C#N)c(N3CCCC3)nc12,1510
3,CCN(CC)C(=O)C(=O)Nc1cccc(Br)c1,1590
4,COc1cccc(NC(=O)CN(C)C(C)C(=O)Nc2ccc(C#N)cc2)c1 (stereo unspecified),1560
5,O=C1NC(c2cccc(Cl)c2)Nc2ccccc21 (stereo unspecified),1540
6,CCN(CC)CCCNC(=O)c1cc(-c2cccc(Cl)c2)on1,1610
7,Cc1cc2ccccc2n1CCNC(=O)COc1ccc2ccccc2c1,3050 (active)
8,CCN(CC)S(=O)(=O)c1ccc(N(C)Cc2cccc(OC)c2OC)nc1,1770
9,CCn1c(=O)cc(SCC(=O)NCCC2=CCCCC2)c2ccccc21,1870
10,COc1ccc(/C=N/Nc2ncnc3sc4c(c23)CCCC4)cc1O,1360
11,Cc1ccc(-c2nc(-c3cccnc3)sc2CC(=O)Nc2ccc(C)c(Cl)c2)cc1,2240 (active)
12,CN1CCN(/N=C/c2ccc(C#N)cc2)CC1,1460
13,CC(=O)c1ccc(S(=O)(=O)N2CCN(c3nc4c(C)c(C)ccc4cc3C#N)CC2)cc1,2950 (active)
14,Cc1ccc(C)c(Cn2cnc3c(oc4ccccc43)c2=O)c1,1620
15,O=C(NCc1ccco1)c1cc(-c2cccnc2)nc2ccc(Cl)cc12,1650
16,CC(=O)N1c2ccccc2N(Cc2ccc([N+](=O)[O-])cc2)C(=O)C1(C)C,1510
17,COC(=O)CSc1nccc(-c2cccs2)n1,1880
18,CCN(CC)CCCNC(=O)CCc1ccccc1,1550
19,CC(O)c1cccc(NC(=O)Cc2cccc3ccccc23)c1 (stereo unspecified),1490
